Source: PubChem
JMJD2A Tudor – JMJD2A Tudor domain (human) inhibition | O75164 | AlphaScreen JMJD2A-Tudor / H3K4me3 peptide binding | Potency, µM (highest dose often 114 µM), without a hit: at the highest dose activity change, negative = inhibition, hits mostly inhibitors | hit rate 4.4% among 390,000; further: on the % scale 0 is the no-effect control and ±100 the full control effect; nearly all actives have a fitted effect of over 50% in size
GLS inhibitor – glutaminase GLS (human) inhibition; Potency, µM (titrated, usually from 45.5 µM), for inactives: top-dose activity change, negative = inhibition, usual class: inhibitors; hit rate 0.21% among 410,000; AID 624170; GLS enzymatic activity, qHTS titration; further: on the % scale 0 is the no-effect control and ±100 the full control effect
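Human kidney-isoform GLS in 45 mM KH2PO4 pH 8.2, 0.02% Tween-20, with compound, started with 1mM L-Glutamine (added stock). Glutamate oxidase/HRP/Amplex red coupled fluorescence read at start and after 30 min at RT.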
G9a inh – G9a (human) methyltransferase inhibition. Q96KQ7. G9a H3K9 monomethylation, AlphaScreen, 2 h. Potency, µM (highest dose often 102 µM), for inactives: top-dose activity, negative = inhibition, usual class: inhibitors. hit rate 8.8% among 350,000; further: on the % scale 0 is the no-effect control and ±100 the full control effect; nearly all actives have a fitted effect of over 75% in size
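Signal arises when biotinylated H3K9 peptide, once monomethylated, bridges streptavidin donor and antibody-captured acceptor beads. Enzyme at 20 nM was preincubated 15 min with test compounds; peptide 500 nM and SAM 20 uM then reacted for 2 h.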
BAZ2B block – blocks human BAZ2B; Q9UIF8; AlphaScreen BAZ2B-H3K14Ac peptide displacement; Potency, µM (highest dose often 114 µM), for the others: at the highest dose activity change, negative = inhibition, actives largely listed as inhibitors; hit rate 4.4% among 360,000; further: on the % scale 0 is the no-effect control and ±100 the full control effect; nearly all actives have a fitted effect of over 60% in size
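Complex of BAZ2B and biotin-H3K14Ac (50 nM apiece) forms over 30 min at RT, then faces library compounds up to 110 uM for another 30 min; AlphaScreen beads added, 20 min dark incubation, luminescence read.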
HP1b chromo inh – inhibitors of HP1-beta chromodomain binding to methylated histone tails | P83916 | AlphaScreen HP1-beta / biotin-H3K9me3 peptide binding | Potency, µM (series often up to 114 µM), for inactives: at the top dose activity change, negative = inhibition, usual class: inhibitors | hit rate 0.56% among 390,000 | AID 540317; further: nearly all actives have a fitted effect of over 70% in size
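Compound inhibition of the preformed complex between 50 nM HP1-beta and 50 nM biotinylated H3K9me3 peptide was read by AlphaScreen. Buffer was PBS pH 7.4 with 0.01% Tween-20. Incubations ran 30 min at room temperature, with 10 ug/mL donor/acceptor beads.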
L3MBTL1 inh – L3MBTL1 (human) inhibition | AlphaScreen L3MBTL1–H3K9me1 peptide binding | Potency, µM (titrated, usually from 57.1 µM), for the others: at the highest dose activity, negative = inhibition, usual class: inhibitors | hit rate 0.66% among 230,000; further: on the % scale 0 is the no-effect control and ±100 the full control effect; nearly all actives have a fitted effect of over 60% in size
Target sequence (Q9Y468 whole entry, looked up): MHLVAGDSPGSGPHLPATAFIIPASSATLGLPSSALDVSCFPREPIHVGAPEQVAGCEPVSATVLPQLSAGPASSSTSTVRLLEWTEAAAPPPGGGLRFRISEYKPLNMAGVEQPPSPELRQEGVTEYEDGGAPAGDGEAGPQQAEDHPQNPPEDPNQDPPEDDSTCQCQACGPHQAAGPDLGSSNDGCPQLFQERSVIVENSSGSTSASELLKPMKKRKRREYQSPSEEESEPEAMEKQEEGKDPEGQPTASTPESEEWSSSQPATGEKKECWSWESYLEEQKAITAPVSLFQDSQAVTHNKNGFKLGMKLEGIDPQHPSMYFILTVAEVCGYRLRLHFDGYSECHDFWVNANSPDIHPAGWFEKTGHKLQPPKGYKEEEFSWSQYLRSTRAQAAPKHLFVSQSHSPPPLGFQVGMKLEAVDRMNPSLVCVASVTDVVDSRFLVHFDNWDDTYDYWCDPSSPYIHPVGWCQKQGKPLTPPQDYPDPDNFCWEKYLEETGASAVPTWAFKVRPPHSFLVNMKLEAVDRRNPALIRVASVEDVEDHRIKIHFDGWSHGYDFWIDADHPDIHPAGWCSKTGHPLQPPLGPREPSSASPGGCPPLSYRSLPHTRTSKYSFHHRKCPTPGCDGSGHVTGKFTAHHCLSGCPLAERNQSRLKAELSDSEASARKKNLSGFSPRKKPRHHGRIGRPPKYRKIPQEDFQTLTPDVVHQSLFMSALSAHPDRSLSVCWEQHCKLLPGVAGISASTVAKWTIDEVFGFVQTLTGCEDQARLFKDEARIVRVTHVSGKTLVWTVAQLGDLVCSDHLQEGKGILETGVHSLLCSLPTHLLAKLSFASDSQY
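L3MBTL1 50 nM + b-AHA-H3(1-15)K9me1 75 nM, 30 min RT; compound added, 30 min RT; streptavidin donor/Ni-chelate acceptor beads 10 ug/mL each final, 30 min RT dark; AlphaScreen read.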
An asterisk follows results filed as active; ? = inconclusive; · = no result given; ! = not active in a repeat; [ ] = dose if it differs, or a comment. Sampled rows, rich in hits. Any-hit rate of the full collection: about 10%. The call rests on the fitted dose curve; in most records, active means well fitted curve in the direction sought with a large enough effect; inconclusive means small, poorly fitted or top-dose-only effect, or another doubt; inactive means no such curve, though single readings can be large; an effect the other way counts as inactive or inconclusive. Potency means the concentration at half of the fitted maximal effect.

SMILES	JMJD2A Tudor	GLS inhibitor	G9a inh	BAZ2B block	HP1b chromo inh	L3MBTL1 inh
CNC(=O)c1c(NC(=O)c2cc(=O)c3cc(C)c(C)cc3o2)sc2c1CCCC2	2%	0%	2%[59 µM]	-8%	11%	·
CCOc1ccc(NC(=O)C(c2ccccn2)N(C(=O)CCl)c2ccc(OCC)cc2)cc1 (stereo not given)	?	18%	3.5µM*	?	-28%	-15%
COc1ccc(S(=O)(=O)N(CC(=O)Nc2ccccc2Br)Cc2ccccc2)cc1	8%	-9%	32%[59 µM]	8%	44%	·
Cc1ccc(S(=O)(=O)c2ccc([N+](=O)[O-])cn2)cc1	-29%	-11%	40µM*	?	6%[57 µM]	·
O=C(c1ccc2c(=O)n(Cc3ccc(Cl)cc3)c(=S)[nH]c2c1)N1CCCC1	-8%	-2%	31%[59 µM]	-16%	35%	·
O=C(NCCn1c(C(F)(F)F)nc2cc(C(F)(F)F)ccc21)[C@H]1CCCN1c1nc(CN2CCCCC2)cs1	-28%	5%	71µM*	-30%	33%	-1%
Cc1nc(N2CCCCC2)c2ccsc2n1	0.79µM*	·	20µM*	5µM*	?	·
CC1=C(C(=O)Nc2ccc(CC(=O)NCc3ccccc3C)cc2)SCCO1	-16%	5%	23%	?	47%	·
CCOC(=O)N1CCN(Cc2nc3ccc([N+](=O)[O-])cc3c(=O)n2-c2ccc(OC)cc2OC)CC1	-29%	2%	?	-20%	?	·
CCOc1ccc(NC(=O)N(CCCN2CCOCC2)Cc2cccnc2)cc1	-10%	-2%	0%[59 µM]	-1%	61%	·
CC(=O)N(CC(O)CO)c1c(I)c(C(=O)NCCO)c(I)c(C(=O)NCC(O)CO)c1I (stereo not given)	·	2%	·	·	·	·
CCn1c(=O)c(C(=O)CN2CCCc3ccccc32)c(N)n(Cc2ccccc2)c1=O	35µM*	?	-12%[59 µM]	?	?	-12%
CCOc1cc(Cl)c(S(=O)(=O)n2ccnc2)cc1Cl	1%	-2%	5%[59 µM]	-23%	40%	·
COc1cc(CNn2c(C)n[nH]c2=S)cc(Br)c1OCC(=O)NC(C)(C)C	?	-6%	4µM*	-8%	26%	3%
Cc1cccc(CCNC(=O)CCc2c(C)nc3c(c(C)nn3-c3ccccc3)c2C)c1	-8%	-2%	4%[59 µM]	-2%	18%	·
CCOC(=O)c1cc2c(=O)n3ccccc3nc2n(Cc2ccco2)c1=NC(=O)c1ccc(Br)cc1	-24%	1%	-4%[59 µM]	?	7%	·
Cc1ccc(Cl)cc1N1CCN(C2(c3ccccc3)C(=O)c3ccccc3C2=O)CC1	?	2%	?	?	-4%	·
O=C(N=Nc1ccc(NOC(=O)c2ccccc2Br)cc1)c1ccccc1O	·	·	25µM*	7.9µM*	·	-9%
O=C(O)c1cc2cc(Cl)cc(Cl)c2oc1=O	24%[11.4 µM]	-2%	56µM*	?	-6%	-5%
CCCC[C@]12Cc3ccccc3C(O1)c1c(cc(-c3ccccc3)oc1=O)O2	·	·	-9%[2.33 µM]	?	·	·
Cc1ccc(-n2nc(CO)c(C(=O)NCc3cccs3)n2)cc1C	-27%	5%	10%[59 µM]	3%	16%	·
O=C(NCc1ccccc1)Nc1cccn(Cc2ccccc2)c1=O	-21%	1%	6%[59 µM]	-1%	-1%	0%
Cc1ccc(C(=O)C2=C(O)C(=O)N(Cc3ccco3)C2c2cccc(Cl)c2)o1 (stereo not given)	25µM*	-19%	40µM*	?	1%	·
Cc1ccc(-c2nc(N3CCN(S(=O)(=O)c4ccc(F)cc4)CC3)c3ccc(Cl)cc3n2)cc1	-6%	·	·	·	33%	·
Cc1cccc(N(CC(=O)NCCSCc2cccc(Cl)c2)S(=O)(=O)c2ccccc2)c1C	-12%	-7%	4%[59 µM]	7%	15%	·
SMILES	JMJD2A Tudor	GLS inhibitor	G9a inh	BAZ2B block	HP1b chromo inh	L3MBTL1 inh
Cc1ccc(-c2cn(CCN)c(-c3ccncc3)n2)cc1	?	3%	-6%[2.33 µM]	?	13%	0%
Cc1ccc(-n2nc3c(=O)n(C(C)C(=O)NCCC4=CCCCC4)nc(C)c3c2C)cc1 (stereo not given)	45µM*	-2%	13%[59 µM]	-25%	46%	·
CC[n+]1c(/C=C(\C)SC)sc2ccccc21	?	8%	79µM*	79µM*	34%	-7%
CCN1CCN(CC(=O)N/N=C/c2ccc(F)cc2F)CC1	2.8µM*	3%	2.8µM*	50µM*	?	6%
C=CCN(CC=C)c1ccc(N2C(=O)C3CCCCC3C2=O)cc1[N+](=O)[O-] (stereo not given)	?	-3%	22µM*	?	-17%	·
COc1cccc(CNS(=O)(=O)c2ccccc2Br)c1OC	79µM*	23%	·	·	32%	·
C=CCN=C1N[C@@H](c2cccc(C(F)(F)F)c2)C(C(=O)OC)=C(C)N1CC	?	1%	28µM*!	?	32%	12%
CC/C(=C/c1sc2ccccc2[n+]1CC)SC	25µM*	-3%	-19%[59 µM]	?	31%	-3%
Cc1sc(NC(=O)c2cccs2)c(C(N)=O)c1C	-21%	0%	4µM*	-6%	?	2%
Clc1ccc(Nc2nc(C3CC3)cs2)cc1	-34%	23%	40µM*	-6%	29%	·
COc1cc(CN2CCCCCC2)cc(OC)c1	-6%	2%	13%	0%	32%	-2%
N/C(=N\N=C\c1ccc(O)c(O)c1)c1nonc1N	-25%	26%	20%[59 µM]	45µM*	35%	-17%
CCOc1ccc(NC(=O)CCCn2c(C)c3cnn(-c4ccccc4)c(=O)c3c2C)cc1	-23%	-4%	43%[59 µM]	-2%	20%	·
COc1ccc(N=C2NC(=O)/C(=C/c3ccco3)S2)cc1	-29%	0%	45µM*	40µM*	26%	·
COc1ccccc1NS(=O)(=O)c1ccc(C)c(C(=O)N2CCN(c3ccc(O)cc3)CC2)c1	28µM*	-21%	·	·	-34%	-1%
CC(=O)Nc1nnc(SCc2cc(=O)c3cccc(Cl)c3[nH]2)s1	-32%	-13%	31%[59 µM]	-7%	19%[57 µM]	·
O=C(CSc1nc2ccccc2c(=O)n1Cc1ccco1)N1CCN(c2ccccc2)CC1	-4%	11%	14µM*	?	?	-4%
CCCSc1nc2c(c(=O)[nH]c(=O)n2C)n1Cc1ccc(C)cc1	-13%	-5%	6%	8%	25%	6%
CCOC(=O)N1CCN(C2=C(NS(=O)(=O)c3ccc(NC(C)=O)cc3)C(=O)c3ccccc3C2=O)CC1	?	21%	28µM*	45µM*	-11%[57 µM]	·
Cc1c(N2CCCC2)cc2c(c1NC(=O)c1ccccc1Cl)C(C)(C)CC2(C)C	-34%	14%	28µM*	-37%	6%	-22%
